# Laboratory results reported in PubChem BioAssay (NCI).
# About 79,000 compounds went through this panel and 15% of them were active in at least one assay; those are over-represented in the sample as a whole. A number with no mark means an inactive call. Activity calls are given as the source filed them. Rule as the data show it: active = growth inhibition above about 70%; inactive = the rest.
# Assays:
# [1] = NCI Yeast Anticancer Drug Screen. Data for the rad50 strain (AID 155);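 also: 0% = growth of vehicle-only cultures of the same strain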; settings: S. cerevisiae rad50 strain growth inhibition; at 50.0 µM; active compounds read high
# Summary of the method: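 Vehicle-treated cultures provide the reference for the growth inhibition reported for compound-exposed, repair-deficient yeast.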
# [2] = NCI Yeast Anticancer Drug Screen. Data for the mec2-1 strain (AID 157); settings: S. cerevisiae mec2-1 strain, at 50.0 µM, active compounds read high
# Summary of the method: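 Growth inhibition is read against vehicle-treated controls after compound exposure of the mec2-1 yeast strain, which is defective in DNA damage repair or cell cycle control.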
# [3] = NCI Yeast Anticancer Drug Screen. Data for the sgs1 mgt1 strain (AID 161);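 also: 0% = growth of cultures given vehicle only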; settings: S. cerevisiae sgs1 mgt1 strain, at 50.0 µM, active compounds read high
# Summary of the method: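 Percent growth inhibition was derived by comparing compound-exposed mutant yeast with vehicle-exposed cultures. The strain carries alterations in DNA damage repair.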
# [4] = NCI Yeast Anticancer Drug Screen. Data for the cln2 rad14 strain (AID 165);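 also: 0% = growth equal to vehicle treated cultures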; settings: S. cerevisiae cln2 rad14 strain, at 50.0 µM, active compounds read high
# Summary of the method: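 Growth inhibition, relative to vehicle-treated controls, is the read-out. The test organism is a yeast strain with defined genetic alterations, cln2 rad14.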
# [5] = NCI Yeast Anticancer Drug Screen. Data for the bub3 strain (AID 167); settings: S. cerevisiae bub3 mutant strain, at 50.0 µM, active compounds read high
# Summary of the method: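 Mutant yeast screening strain plus compound; vehicle-treated cultures serve as the 0% inhibition reference.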
# [6] = NCI Yeast Anticancer Drug Screen. Data for the mlh1 rad18 strain (AID 175); settings: S. cerevisiae mlh1 rad18 strain growth inhibition; at 50.0 µM; active compounds read high
# Summary of the method: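 Cells of a genetically altered yeast strain, deficient in DNA damage repair, were treated with compound. Their growth was then compared with that of vehicle-treated cultures to give inhibition.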
Structure (SMILES),growth inhibition [1],growth inhibition [2],growth inhibition [3],growth inhibition [4],growth inhibition [5],growth inhibition [6]
CCO/C=C1/N=C(c2ccccc2Cl)OC1=O,10.2%,5.25%,-1.05%,-30.1%,-17.1%,14.3%
Nc1c(S(=O)(=O)O)cc(S(=O)(=O)O)c2ccc(N=Nc3ccccc3)c(O)c12,7.15%,0.9%,-10.8%,-3.05%,-8.7%,-15.7%
CCOC(=O)/C=C/C(=O)NN,11.4%,-6.35%,2.6%,-26%,0.4%,5.6%
COc1cc(C=O)c(-c2c(C=O)ccc3c2OCO3)c(OC)c1OC,24.4%,-1.9%,30.2%,18.1%,26%,-1.5%
CC(CO)(CO)N1C(=O)c2cccc3cc([N+](=O)[O-])cc(c23)C1=O,31.4%,29.1%,50.1%,31.1%,35.2%,14.3%
C/C=C(\C)c1cc(=O)c2c(C)cc3c(c2o1)C(=O)c1c(OC)cccc1C3=O,14.2%,-14.8%,-1.05%,-4.65%,-6.95%,23.9%
NC(C1SCCS1)C(O)C(O)C(O)CO (configuration not stated),-5.55%,-27.6%,-1.9%,-3.7%,3.1%,-3.95%
O=P1(c2ccccc2)OCC2=C(c3ccccc3)CC2=C1c1ccccc1 (configuration not stated),16.1%,12.2%,4.7%,10.1%,-2.05%,19.9%
CC(=O)Nc1cc(Cl)ccc1C,39.7%,29.9%,26.3%,16.1%,5.95%,24.1%
CC1SC2(C(=O)Nc3ccccc32)N(c2ccc(O)cc2)C1=O (configuration not stated),6.25%,-2.75%,9.45%,2%,7.9%,14.8%
CC(=O)c1c(C)n(-c2ccccc2)c2c1nnc1ccccc12,3.3%,3.65%,22.2%,-8.65%,-5.65%,4.15%
O=[N+]([O-])c1ccc(N/N=C(/c2ccc(Cl)cc2)c2ccccc2Cl)c([N+](=O)[O-])c1,-15.8%,1.2%,-6.25%,-16.8%,3.35%,21.4%
COCCOCCOCCC(=O)NC1CC2CCC1(C)C2(C)C (configuration not stated),-10.5%,-1.85%,8.2%,-16.7%,23.7%,15.4%
c1ccc(CCCCc2ccccc2)cc1,25.1%,3.2%,14.1%,6.4%,3.35%,11.4%
Cc1nc(-c2ccccc2)[nH]c(=O)c1Cc1cc2c(cc1O)OCC2,21.8%,6.6%,6.9%,-12.2%,-7.85%,8.4%
C=C(C(=C)P(=S)(c1ccccc1)c1ccccc1)P(=S)(c1ccccc1)c1ccccc1,-10%,-10.7%,-37.1%,-7.15%,-5.8%,-16.3%
Cc1cn(C2CC(O)C(CO)O2)c(=O)nc1N1CCCC1 (configuration not stated),-4.2%,-7.4%,-12.9%,-8.55%,-0.4%,0.55%
CCc1cccc(CC)c1NC(=O)c1ccccc1Cl,7.9%,24.6%,31.3%,0.8%,26.1%,26.8%
O=c1[nH]c(=O)n(C2CC(O)C(CO)O2)cc1C#Cc1ccc(F)cc1 (configuration not stated),-3.45%,19.2%,-15.2%,-5.6%,3.85%,-8.95%

Structure (SMILES),growth inhibition [1],growth inhibition [2],growth inhibition [3],growth inhibition [4],growth inhibition [5],growth inhibition [6]
O=C(O)CCSc1ccccc1[N+](=O)[O-],31.6%,-8.6%,23.4%,-10.3%,-0.9%,19.9%
COc1c(NC(=O)c2cccc(C(=O)Nc3cccc([N+](=O)[O-])c3OC)c2)cccc1[N+](=O)[O-],-30.6%,-15.8%,-19.9%,-49.1%,-0.7%,-15.5%
Cc1ccc(Nc2nc3ccccc3nc2NS(=O)(=O)c2ccc(N)cc2)cc1,20.2%,11.8%,13.3%,5.85%,7.45%,-4.2%
O=C(O)c1cncc(C(=O)O)c1,-37%,-12.7%,-14.7%,-7.6%,-47.5%,-24.6%
COc1ccccc1NC(=O)Nc1ccc(Nc2ccccc2)cc1,92.7% (active),94.2% (active),92.2% (active),90.3% (active),92.2% (active),92.7% (active)
CC(C)(C)C(=O)c1ccc(-c2ccccc2)cc1,17.4%,-5.55%,-6.45%,-56.3%,6.7%,-2.1%
OC(CN1CCCCC1)c1ccncc1 (configuration not stated),0.5%,-24.8%,-8.4%,-0.9%,1%,1.4%
CCOC(=O)C(CSC(=O)c1ccccc1)NC(=O)OCc1ccccc1 (configuration not stated),40.4%,-3.35%,21.2%,-29.6%,2.65%,20.1%
COc1ccc(N=C(N)N=C(N)N)cc1,-3.3%,-2%,-6.9%,8.2%,-2.65%,0%
CC(C)c1cccc(C(C)C)c1NC(=O)/C(Cc1nc2ccc(Cl)cc2[nH]c1=O)=N\NC(=O)C[N+](C)(C)C,17.7%,16.2%,-12.3%,25.7%,26.9%,22.7%
C1=C(c2ccccc2)c2ccccc2/C1=N/Nc1ccccc1,6.4%,6.15%,8.1%,2.3%,0.6%,5%
O=C1C(=Cc2ccc([N+](=O)[O-])o2)C(=O)N(CCc2ccccc2)S(=O)(=O)N1CCc1ccccc1,38.9%,-3.65%,10.8%,-22.5%,-6.6%,2.4%
Clc1ccc(C2N3CCCCC3[C@@H]3c4[nH]c5ccccc5c4CCN23)cc1 (some centres not stated),-11.7%,-10.8%,-4.7%,-4.65%,0.3%,-8.5%
O=C(/C=C\c1ccc(Cl)cc1)OCCCCOC(=O)/C=C/c1ccc(Cl)cc1,27.1%,3.15%,-4.45%,9.5%,2.9%,5.25%
C1CSC[C@H]2COC[C@@H](CSCCS1)S2,-0.5%,4.25%,-2.55%,18.9%,9.05%,-7.9%
CC(=O)Nc1cc(F)c(N)c(F)c1,-10.9%,-4.3%,-13.3%,-5.25%,0.05%,-3.8%
CC(=O)OCC1OC=CC(OC(C)=O)C1OC(C)=O (configuration not stated),-23.1%,-18.8%,-8.55%,-5.85%,-25.8%,-7.5%
COC(=O)c1nc[nH]c1C(=O)OC,10.2%,-25.9%,15.8%,4%,-0.8%,12.6%
